{
  "source": "PubChem BioAssay (NCI)",
  "note": "Values joined by “and” are separate entries in the source; they are usually repeats but may differ in a detail not shown here. Equal entries are not always repeated. The panel holds about 83,000 compounds, 20% with a hit somewhere; the sample as a whole holds those more often.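 Assay: single dose, 48 h. Readout: percent growth (0 = no net growth; negative = cell death). Active: <10.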 Active and inactive are the calls of the source.",
  "data": [
    {"test_system": "MDA-MB-468 breast", "experiment": "NCI-60 one-dose screen, 48 h (100 = growth as untreated, 0 = no growth, -100 = all killed)", "conditions": "10 µM unless noted", "values": [
      {"smiles": "O=C1C[C@@H]2/C(=C(O)\\C=C\\c3ccccc3)C(=O)C=C[C@@H]2O1", "growth": "-76.9% (active)"},
      {"smiles": "COC[C@H](C)n1c(C2CCOCC2)nc2cnc3cc(-c4c(C)noc4C)c(OC)cc3c21", "growth": "54.5% (inactive)"},
      {"smiles": "COc1cc2nc3cc([N+](=O)[O-])ccc3c(NCCNCC(C)O)c2cc1OC", "note": "(stereo not given)", "growth": "-45.6% (active)"},
      {"smiles": "COc1ccccc1-n1c(SCc2cc(OC)c(OC)c(OC)c2)nc2ccc(Cl)cc2c1=O", "growth": "21.5% (inactive)"},
      {"smiles": "CCCCN(CCCC)CCCn1c(-c2ccccc2)ccc1-c1ccccc1", "growth": "43% (inactive)"},
      {"smiles": "Oc1ccc(Nc2ncnc3c2sc2ncccc23)cc1", "growth": "21.3% (inactive)"},
      {"smiles": "CC(C)[C@H]1c2[nH]c3ccccc3c2C[C@H]2C(=O)N(CCCCCCC(=O)NO)CC(=O)N12", "growth": "64.2% (inactive)"},
      {"smiles": "O=S(=O)(NCCNc1nccc(-c2c(-c3ccc(F)c(O)c3)nc3sccn23)n1)c1ccc(Cl)cc1", "growth": "19.5% (inactive)"},
      {"smiles": "CCCCC[C@H]1CC=C2C(=O)C=C[C@@H]2CC=CCCCC(=O)O[C@@H](CCCCC)CC=C2C(=O)C=C[C@@H]2CC=CCCCC(=O)O[C@@H](CCCCC)CC=C2C(=O)C=C[C@@H]2CC=CCCCC(=O)O1", "growth": "7.64% [8.75 µM] (active)"},
      {"smiles": "CC(=O)Nc1ccc(OC(C)=O)cc1", "growth": "5.17% (active) and 92.5% (inactive)"},
      {"smiles": "O=S1(=O)CC(Br)C(Br)C1", "note": "(stereo not given)", "growth": "37% (inactive) and 75.6% (inactive)"},
      {"smiles": "CCOC(=O)C1=C(c2ccccc2)N=C2N(c3ccccc3)N=C(C(C)=O)N2C1c1ccc(Br)cc1", "note": "(stereo not given)", "growth": "99.3% (inactive)"},
      {"smiles": "CC(C)c1ccc(C(=O)Nc2nc3ccc(O)c(CN(C)C)c3s2)cc1", "growth": "77.1% (inactive)"},
      {"smiles": "Cn1cc(-c2nonc2-c2cn(C)c3ccc(Br)cc23)c2ccccc21", "growth": "42.8% (inactive)"},
      {"smiles": "COc1cccc(COC(=O)Nc2ccccc2)c1OC", "growth": "93.3% (inactive)"},
      {"smiles": "NC1(c2ccc(-c3nc4ccn5c(=O)[nH]nc5c4cc3-c3ccccc3)cc2)CCC1", "growth": "-32.4% (active)"},
      {"smiles": "CN(C)CCCOc1ccccc1NC1=C(Cl)C(=O)C(Nc2ccccc2OCCCN(C)C)=C(Cl)C1=O", "growth": "-60.6% (active)"},
      {"smiles": "CNC(=O)c1cc(Oc2ccc3nc(NC(=O)c4ccc(N5CCOCC5)c(C(F)(F)F)c4)sc3c2)ccn1", "growth": "80.5% (inactive)"},
      {"smiles": "OC(CSc1ccccc1)CN1CCN(c2ccc(Cl)cc2)CC1", "note": "(stereo not given)", "growth": "86.7% (inactive)"},
      {"smiles": "Oc1ccc(CSc2nnc(-c3ccccc3)n2-c2ccccc2)c2cccnc12", "growth": "-2.77% (active)"},
      {"smiles": "COC(=O)c1cc(Br)ccc1O", "growth": "93% (inactive)"},
      {"smiles": "CCc1c(Nc2ccc(C)cc2)nc(N)[nH]c1=O", "growth": "94.5% (inactive)"},
      {"smiles": "CC(C)NC(=O)c1cc(-c2ccc(NC(=O)Nc3ccc(F)cc3)cc2)nc2cccnc12", "growth": "88.9% (inactive)"},
      {"smiles": "COC(=O)c1nc(=S)[nH]c(C(=O)OC)c1C(=O)c1ccc(OC)cc1", "growth": "94.7% (inactive)"},
      {"smiles": "Cc1cc(Nc2nc(N3CCN(C)CC3)nc3ccccc23)n[nH]1", "growth": "90% (inactive)"},
      {"smiles": "COc1cccc(/C=C/C(=O)c2cc3c(N)c(C(=O)Nc4cccc5ccccc45)sc3nc2C)c1", "growth": "17.4% (inactive)"},
      {"smiles": "COc1cc(C(C)n2cc(-c3ccccc3)nn2)ccc1OC1CCCCC1", "note": "(stereo not given)", "growth": "8.89% (active)"},
      {"smiles": "Cc1cc(C)c2c(NC(=O)Nc3ccc(Cl)c(Cl)c3)n[nH]c2n1", "growth": "109% (inactive)"},
      {"smiles": "CNC(=O)c1cc(Oc2ccc3nc(NC(=O)c4cc(N5CCOCC5)cc(C(F)(F)F)c4)sc3c2)ccn1", "growth": "63.7% (inactive)"},
      {"smiles": "COc1cc2nc(Nc3cccc(C(=O)O)c3)nc(N)c2cc1OC", "growth": "108% (inactive)"},
      {"smiles": "O=C1CSC(c2ccccc2Cl)N1c1nnc(-c2ccncc2)o1", "note": "(stereo not given)", "growth": "98.4% (inactive)"},
      {"smiles": "Cc1ccccc1Nc1nc2nonc2nc1Nc1cccc(C)c1C", "growth": "12.3% (inactive)"},
      {"smiles": "C(=C(\\C1=NCCN1)n1cnc2ccccc21)/c1cccc2ccccc12", "growth": "80.6% (inactive)"},
      {"smiles": "CC[N+](CC)(CC(=O)Nc1c(C)cccc1C)Cc1ccccc1", "growth": "63.8% (inactive)"},
      {"smiles": "O=C(O)c1cc([N+](=O)[O-])ccc1Cl", "growth": "109% (inactive)"},
      {"smiles": "C#Cc1ccccc1NC(=O)c1sc2nc3c(cc2c1N)CCCCC3", "growth": "119% (inactive)"},
      {"smiles": "Cc1ccc(Nc2nc(N)c3ccccc3n2)cc1Cl", "growth": "48% (inactive)"},
      {"smiles": "COCCCNC(=O)c1nnn2c1nc(N)c1cc(Cl)ccc12", "growth": "88.6% (inactive)"},
      {"smiles": "N[C@@H](CO)C(=O)O", "growth": "103% (inactive)"},
      {"smiles": "CCN1C(=O)N(CC)C2C1NN=c1s/c(=C\\c3ccc(OC)cc3)c(=O)n12", "note": "(stereo not given)", "growth": "-0.192% (active)"}
    ]}
  ]
}
